In the library only some 7.5% were active in any assay of this set; here they are far more common.
NPC1 prom act: qHTS Assay for NPC1 Promoter Activators | Huh7 NPC1 promoter luciferase reporter, 24 h | Potency, µM (top dose mostly 9.22 µM), without a hit: top-dose activation, usual class: activators | 320,000 tested, 2.4% active | AID 485313, 2010; also: % of control where 0% means no effect; nearly all actives have a fitted effect of over 60% in size
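NPC1 promoter–luciferase Huh7 cells; 24 h compound; luminescence.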
ELG1 genotoxic: qHTS screen for small molecules that induce genotoxicity in human embryonic kidney (HEK293T) cells expressing luciferase-tagged ELG1 | Potency, µM (doses to about 46 µM), inactives show at the top dose activity change, positive = activation, usual class: activators | 330,000 tested, 1.3% active | AID 504466, 2011 | HEK293T ELG1-luciferase reporter, luminescence, 16 h; also: % of control where 0% means no effect; nearly all actives have a fitted effect of over 60% in size
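Screening used a luciferase reporter fused to human ELG1 in HEK293T cells. Luminescence was read on a CCD plate imager after 16 hr exposure and 30 min ONE-Glo incubation.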
FLuc modulator: qHTS profiling assay for firefly luciferase inhibitor/activator using purifed enzyme and Km concentrations of substrates (counterscreen for miR-21 project); 360,000 tested, 6.9% active; Potency, µM (highest dose often 57.5 µM), without a hit: top-dose activity change, negative = inhibition, usual class: inhibitors; purified FLuc, Km substrates, luminescence inhibition; AID 588342, 2011;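 also: plate controls were vehicle for no effect and reference inhibitor for full effect; nearly all actives have a fitted effect of over 55% in size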
Target sequence (P08659 whole entry, looked up): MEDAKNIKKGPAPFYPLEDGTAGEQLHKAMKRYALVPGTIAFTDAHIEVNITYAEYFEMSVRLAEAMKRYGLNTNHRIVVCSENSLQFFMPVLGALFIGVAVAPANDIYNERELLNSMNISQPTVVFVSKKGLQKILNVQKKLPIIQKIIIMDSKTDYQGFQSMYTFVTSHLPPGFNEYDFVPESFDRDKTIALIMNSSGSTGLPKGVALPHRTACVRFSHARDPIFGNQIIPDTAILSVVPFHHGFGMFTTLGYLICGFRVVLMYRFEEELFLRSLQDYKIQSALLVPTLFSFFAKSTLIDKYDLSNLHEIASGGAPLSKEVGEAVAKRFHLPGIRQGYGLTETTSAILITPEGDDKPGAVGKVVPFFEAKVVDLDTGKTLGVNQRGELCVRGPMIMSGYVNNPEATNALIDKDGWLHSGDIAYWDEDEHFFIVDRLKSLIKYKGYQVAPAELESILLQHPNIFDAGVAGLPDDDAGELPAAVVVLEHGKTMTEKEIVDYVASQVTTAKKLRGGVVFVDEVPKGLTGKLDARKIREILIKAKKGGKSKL
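Biochemical qHTS of compounds, final roughly 60 µM downward over six points, against 10 nM purified firefly luciferase using Km concentrations of substrates (10 uM D-luciferin, 10 uM ATP) in Tris acetate pH 7.5 buffer; luminescence output.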
Rab9 prom act: qHTS Assay for Rab9 Promoter Activators | Huh7 Rab9 promoter-luciferase reporter, luminescence, 24 h | Potency, µM (top dose mostly 9.22 µM), for inactives: top-dose activation, negative = inhibition, actives largely listed as activators | 320,000 tested, 2.8% active; also: % of control where 0% means no effect; nearly all actives have a fitted effect of over 60% in size
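Cells were plated at 1500 per well in reduced-serum medium with 10% FBS and left 2 h. Compound in DMSO was then added for 24 h at 37 °C. Reporter signal was read by luminescence after 10 min with luciferase detection reagent.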
Luc counter: Counterscreen for Luciferase (Kinase-Glo TM) Inhibition | Kinase-Glo luciferase, ATP luminescence, 8 min | Potency, µM (highest dose often 38.3 µM), for inactives: top-dose activity change, negative = inhibition, most hits filed as inhibitors | 200,000 tested, 0.28% active | AID 1379, 2008; also: % is scaled to controls: 0 for no effect and ±100 for the full control effect; nearly all actives have a fitted effect of over 60% in size
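Compounds were added to a substrate mix at pH 7.2 (50 mM imidazole, 10 uM ATP, within the enzyme's linear range), followed by Kinase-Glo detection reagent; luminescence was measured after 8 minutes at ambient temperature.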
SMN2 splice enh: qHTS Assay for Enhancers of SMN2 Splice Variant Expression; Potency, µM (series often up to 46.1 µM), for inactives: at the highest dose activity change, positive = activation, most hits filed as activators; HEK293 SMN2-luciferase splicing reporter, luminescence, 30-36 h; AID 1458, 2008; 210,000 tested, 2.8% active; also: % of control where 0% means no effect; nearly all actives have a fitted effect of over 55% in size
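HEK293 cells carry an SMN2 […]–luciferase reporter in which exon 7 inclusion puts luciferase in frame. Cells were plated 10-12 h before compound addition, then incubated 30-36 h at 37C. ONE-Glo luminescence was read; sodium butyrate at 4.5 mM final served as control.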
* marks the source's active call; other numbers are inactive results; ? = inconclusive; . = no result given; [ ] = remark or other dose. Calls follow the shape of the dose curve; as a rule, active = well fitted curve in the direction sought with a large enough effect; inconclusive = small, poorly fitted or top-dose-only effect, or another doubt; inactive = no such curve, though single readings can be large; an effect the other way counts as inactive or inconclusive. Potency is read from the fitted curve at half-maximal effect.

SMILES	NPC1 prom act	ELG1 genotoxic	FLuc modulator	Rab9 prom act	Luc counter	SMN2 splice enh
CN(CC(=O)Nc1ccc(Cl)cc1)C(=O)CNC(=O)c1ccc(Br)o1	-2.3%	1.7%	-7.1%	-3.9%	.	.
Cc1ccc(C)c(NC(=O)NCCN2CCCCC2)c1	-4.2%	-8.6%	3.8%	0.6%	.	.
CCOC(=O)c1ccc(NC(=O)C2CCCN(c3ncnc4onc(C)c34)C2)cc1 (stereo unspecified)	.	.	-0.4%	.	.	.
O=C(NCCOCCn1c(=O)oc2ccccc21)Nc1ccc(Cl)cc1	.	.	-1.1%	.	.	0.7%
O=C(NCc1ccccc1Cl)c1nnc(Cc2cccc(F)c2)o1	.	.	-15.6%	.	.	.
Cc1[nH][nH]c(=O)c1N=Nc1ccccc1Cl	8.7%	11.8%	15.1µM*	16.4%	.	.
CCOc1ccc(-c2cc(NC(=O)Nc3ccccc3Cl)c(C(=O)OC)s2)cc1	.	.	8.49µM*	.	.	29.1%
O=[N+]([O-])c1ccc2c(c1)N([O-])C1(CCCCC1)[N+]2=O	-0.4%	2.4%	15.1µM*	10.3%	.	.
Cc1ccc2[nH]c3c(N4CCN(Cc5ccccc5)CC4)ncnc3c2c1	0.2%	-22.6%	-22.1%	-8.6%	-1.3%	-49.2%
COc1ccc(-c2nsc3c(N4CCN(S(=O)(=O)c5ccccc5F)CC4)ncnc23)cc1	1.2%	1.8%	-14.5%	0.7%	-0.2%	-13.4%
Cc1ccc(NC(=O)c2ncoc2-c2ccco2)cc1Cl	.	.	10.7µM*	.	.	.
Cc1ccc2[nH]c3c(N4CCCCCC4)ncnc3c2c1	-5.7%	-26.7%	19µM*	-14.7%	4.1%	-69.3%
CCc1nc(SCC(=O)NCCc2ccccc2)c2oc3ccccc3c2n1	-3.3%	-4.9%	-19.4%	4.3%	-3.7%	-15.5%
CCOc1ccc(C(=O)c2cccs2)cc1	?	?	16.9µM*	?	-3.8%	11.7%
COC(=O)c1ccc2nc(-c3ccc(S(C)(=O)=O)cc3)cn2c1	?	9.0%	23.9µM*	?	-15.1%	3.8%
CCOC(=O)c1sc(-c2ccc(OC)cc2)cc1NC(C)=O	25.7%	3.9%	-15.4%	21.9%	-1.5%	15.8µM*
Cc1ccc(/C=N/NC(=O)c2ccc(-n3cccc3)cc2)o1	0.8%	1.2%	-1.9%	7.7%	.	.
CC(=O)Nc1cccc(NC(=O)COc2ccccc2C)c1	13.1%	0.8%	15.1µM*	12.3%	.	.
Cc1ccc(NC(=S)NNc2ccc([N+](=O)[O-])cc2S(=O)(=O)Nc2ccccc2C(=O)O)cc1C	-8.1%	0.7%	?	-12.3%	-10.1%	-5.7%
CC(C)n1nc(C(=O)OCC(=O)c2c[nH]c3ccccc23)c2ccccc2c1=O	-3.0%	-7.1%	?	1.3%	14.6%	8.5%
Cc1ccc(-n2ncc3c(NNC(=O)c4ccco4)ncnc32)cc1Cl	14.8%	?	8.49µM*	9.2%	.	.
COC(=O)Cc1ccc(NC(=S)NC(C)(C)C)cc1	5.1%	3.1%	13.5µM*	12.8%	4.4%	7.9%
O=C(NCc1ccco1)c1cc2ccccc2c(=O)o1	12.5%	15.0%	15.1µM*	9.8%	.	.
COc1ccc(O)c(/C=C(\C#N)C(=O)Nc2cccnc2)c1	8.3%	?	4.78µM*	21.5%	-3.9%	5.2%
CCOC(=O)Cc1csc(NC(=O)c2csc(C)c2)n1	11.3%	?	?	-0.1%	-1.3%	-8.4%
SMILES	NPC1 prom act	ELG1 genotoxic	FLuc modulator	Rab9 prom act	Luc counter	SMN2 splice enh
Cc1c(N=Cc2ccc(-c3ccc(Cl)cc3)o2)c(=O)n(-c2ccccc2)n1C	-3.8%	5.7%	9.53µM*	4.4%	-7.0%	-34.2%
COc1ccc(/C=N/NC(=O)c2sc3nc(C)cc(C)c3c2N)cc1	2.2%	2.5%	9.53µM*	1.8%	.	.
CCOc1ccc(-c2cc(C(=O)O)c3ccccc3n2)c(OCC)c1	-1.2%	-1.7%	16.9µM*	-2.3%	-0.3%	117.6%
Cc1cc(Br)ccc1NC(=O)CSCc1c(C)noc1C	.	-1.5%	.	.	.	.
CCc1nnc(NC(=O)c2sc3nc4c(cc3c2N)CCCCC4)s1	2.24µM*	?	1.69µM*	1.58µM*	-1.1%	8.91µM*
COc1cc(C(=O)N/N=C/c2ccc3c(c2)c2ccccc2n3C)ccc1O	-14.8%	-8.7%	10.7µM*	-0.4%	.	.
CCCCn1c(N)c(N(CC(C)C)C(=O)CSc2nnc(C)n2-c2ccc(OC)cc2)c(=O)[nH]c1=O	1.1%	2.3%	2.0%	-2.6%	.	.
CCCCCN(C(=O)CCC(=O)OCCOc1cccc(C)c1)c1c(N)n(CCCC)c(=O)[nH]c1=O	-6.2%	0.9%	0.5%	-2.7%	.	.
CCCC(C)c1oc(=O)cc(O)c1C (stereo unspecified)	.	3.9%	.	.	.	.
Cc1ccc(S(=O)(=O)N2CCOCC2)cc1NS(=O)(=O)c1ccc(F)c(F)c1	0.3%	-0.6%	-2.3%	0.5%	.	.
O=C(c1cc(-c2ccc(Cl)cc2)on1)N1CCOCC1	0.398µM*	0.92µM*	2.69µM*	1µM*	-7.4%	3.16µM*
COc1cccc(NC(=O)COc2ccccc2C(N)=O)c1	2.82µM*	7.94µM*	2.39µM*	2µM*	?	3.98µM*
CCn1cnc2cc(NC(=O)c3ccc(C)cc3)ccc21	2µM*	?	10.7µM*	3.98µM*	.	.
COC(=O)C(CC(=O)c1ccccc1)CC(=O)c1ccccc1	14.6%	12.3%	?	0.1%[1.84 µM]	.	.
COc1cccc(Nc2cc(-c3ccccc3)nc(C)n2)c1	.	.	26.9µM*	.	.	.
Cc1ccn2cc(-c3cccc(NC(=O)CCC(=O)O)c3)nc2c1	-6.1%	9.7%	0.849µM*	-4.7%	.	.
O=C(O/N=C(\c1ccccc1)c1ccccn1)c1cccc2ccccc12	-5.4%	1.2%	?	-1.0%	-3.1%	25.1%
O=C(/C=C/c1ccc([N+](=O)[O-])cc1)Nc1cccc(C(=O)Nc2ccccc2C(=O)O)c1	-2.6%	-9.4%	5.36µM*	-5.9%	.	.
Cc1ccc(OCC(=O)OCCN2C(=O)c3ccccc3C2=O)cc1C	-3.6%	-3.6%	-1.7%	1.2%	3.2%	27.1%
CCOc1ccc(C(=O)NC(C(=O)N2CCC2)C(C)C)cc1 (stereo unspecified)	0.4%	-2.5%	-0.3%	-1.6%	.	.
Cc1ccccc1Cc1c(C)nc2nc(SCC(=O)N(C)c3ccccc3)nn2c1C	.	.	0.9%	.	.	.
Cc1cc(NC(=O)COc2ccccc2C)no1	3.16µM*	?	16.9µM*	3.16µM*	-2.8%	.
Cc1cc(C)cc(NC(=O)Nc2ccc3nc(N4CCN(C)CC4)cc(C)c3c2)c1	.	.	-19.7%	.	.	.
COc1ccc(-c2cc(C(=O)N3CCCc4ccccc43)no2)cc1OC	-3.3%	-2.3%	?	1.4%	0.4%	-5.7%

High-throughput results as filed in PubChem.
